The record followed here is PubChem BioAssay AID2825 (Sanford-Burnham Center for Chemical Genomics, 2010).

In all, about 330,000 compounds went through this assay and about 1,300 (0.39%) were called active. Shown is part of a subset that was picked to be rich in actives. Unmarked numbers belong to inactive results.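 The calls were made as follows: active = inhibition of 50% or more; inactive = inhibition below 50%.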

By inhibition is commonly meant the relative decrease from the control value, in per cent.

The assay is described as follows: blockers of yeast NLRP3/ASC/caspase-1 reporter – luminescence, uHTS, primary screen (AID 2825).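 Also: plate controls were induced DMSO wells for no effect and uninduced yeast grown without galactose for full effect.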 The conditions noted are these: Yeast reconstituted NLRP3/ASC/caspase-1, beta-gal luminescence, 24 h; at 10 µM; hits give high values.
For `O=C(CSc1nnc2c(n1)[nH]c1ccccc12)NC1CCCCC1`, the inhibition is 18.6%.
As for `COc1ccc(CNC(=O)COC(=O)/C=C/c2ccc(S(=O)(=O)N3CCOCC3)cc2)cc1`, the inhibition is -4.76%.
With `CC(C)C(=O)N1CCN(CCN=CC2=C(O)CC(c3ccco3)CC2=O)CC1` (stereo not drawn), the inhibition was 60.8% (active).
With `CC(=O)C12CC(C)=C(C)CC1CC1C3CCC4=CC(=O)CCC4(C)C3CCC12C` (stereo not drawn), the inhibition was -1.41%.
For the compound `CC(C)(c1ccccc1)c1ccc(OCCN2CCCC2)cc1`, the inhibition is 31.2%.
To `C[C@@H]1C[C@@H]2O[C@H]2/C=C\C=C\C(=O)Cc2c(Cl)c(O)cc(O)c2C(=O)O1` belongs 53.1% (active); to `COc1cc(OC)cc(C(=O)Nc2ccc(-c3nc4ccccc4o3)c(O)c2)c1`, 10.3%.
To `CCOC(=O)C1CCN(C(=O)CC2C(=O)N(Cc3ccccc3)C(C)c3nc4ccccc4n32)CC1` (stereo not drawn) belongs -3.2%; to `Cn1c(=NC(=O)c2cnccn2)sc2ccccc21`, 25.1%; to `O=C(c1ccco1)N1CCN(C(=O)c2cc(-c3ccccc3F)no2)CC1`, -3.69%.
To `COc1cc(N2C(=O)CC3(CCCC3)CC2=O)cc(OC)c1OC` belongs 3.58%; to `Cc1ccc2[nH]c3c(=O)n(CC(=O)NCCc4ccc(Cl)cc4)ncc3c2c1`, 1.78%.
`CCc1cc(C(=O)Nc2nnc(C3CC3)s2)sc1C`: the inhibition was 52% (active).
To `CC(C)C(=O)Nc1ccc2oc(=O)ccc2c1` belongs -3.79%.
In the case of `CC(=O)[C@@]12O[C@@H]1C[C@H]1[C@@H]3CC[C@H]4C[C@@H](O)CC[C@]4(C)[C@H]3CC[C@@]12C`, the inhibition is 58.4% (active).
As to `C=CCn1c(CNS(=O)(=O)c2ccc(Br)cc2)nnc1SC`, the inhibition was 14.4%.
Take `CCOc1ccc(N(C(=O)c2snc(C(N)=O)c2N)C(C(=O)NCC2CCCO2)c2c[nH]c3ccccc23)cc1` (stereo not drawn): the inhibition was 10.6%.
On to `O=C(COC(=O)c1cc[n+]([O-])cc1)Nc1ccc(Cl)c(C(F)(F)F)c1`, for which the inhibition was -2.4%.
With `CC(Sc1ncnc2c1cnn2-c1ccccc1)C(=O)Nc1ccc(N2CCOCC2)cc1` (stereo not drawn), the inhibition was 8.39%.
`O=C(CSc1ncnc2c1oc1ccccc12)NC1CCCC1`: the inhibition was 52% (active).
The figure for `CN(Cc1nc2ccccc2s1)C(=O)c1ccc(F)cc1` is 14.9%; for `O=C(N/N=C/c1cccc([N+](=O)[O-])c1)C1CC(=O)N(c2ccc(Br)cc2)C1` (stereo not drawn) it is 4.22%.
The figure for `COc1ccc(Oc2coc3cc(OC(=O)c4cncc(Br)c4)ccc3c2=O)cc1` is 2.36%.
As for `COC(=O)c1ccc(S(=O)(=O)N(CCO)Cc2ccccc2)n1C`, the inhibition was 4.79%.
The figure for `COc1ccc(-c2oc(/N=C/N3CCCC3)c(C#N)c2-c2ccc(OC)cc2)cc1` is 15.6%; for `Cc1ccc(OCc2nc3ccccc3n2C)cc1` it is 62.3% (active).
To `OCCC1CN(Cc2cnc(-c3ccccc3)s2)CCN1CCc1ccccc1` (stereo not drawn) belongs 1.33%.
For `COc1ccccc1C1C(C#N)=C(N)Oc2c1c(-c1ccccc1)nn2-c1ccccc1` (stereo not drawn), the inhibition is 9.88%.
The figure for `CC1CCN(Cc2nc3c(c(=O)n(C)c(=O)n3C)n2CCc2ccccc2)CC1` is 21.2%; for `CC(C)(c1ccccc1)c1ccc(OCCN)cc1` it is 54.5% (active); for `Cc1cc(C)nc(N/N=C/c2c(CO)cnc(C)c2O)n1` it is 15.2%.
Turning to `CCOC(=O)C1=C(C)NC(C)=C(C(=O)OCC)C1C1=COCCO1`, the inhibition is 22.7%.
To `C=C(C)c1cccc(C(C)(C)NC(=O)NCCN(CC)CC)c1` belongs 5.58%.
For the compound `Cc1csc(NC(=S)Nc2cccc(Cl)c2)n1`, the inhibition was 53.8% (active).
Take `O=C(COC(=O)CCc1c[nH]c(=O)[nH]1)Nc1ccccc1Cl`: the inhibition is -10.9%.
Consider `O=C1CC2(CCCC2)C(=O)N1CN1CCN(S(=O)(=O)c2ccc(F)cc2F)CC1`, for which the inhibition is 20.4%.
The figure for `CC(C)NC(=S)NN=C1CCCCCCCCCCC1` is 26.8%; for `N#Cc1nc(Cc2cccc3ccccc23)oc1NCc1ccc2c(c1)OCO2` it is 2.2%.
For the compound `COC(=O)c1cc(S(=O)(=O)NC2CCN(Cc3ccccc3)CC2)cn1C`, the inhibition is 11.4%.
For `COc1ccc(CC(=O)Nc2sc(Cc3ccccc3)c(C)c2C(N)=O)cc1`, the inhibition was 25.1%.
The figure for `CC(=NCc1ccc2c(c1)OCO2)C1=C(O)c2ccccc2C1=O` is 57.8% (active).
In the case of `CC(Oc1ccc2c(-c3ccccc3)cc(=O)oc2c1)C(=O)NC(Cc1c[nH]c2ccccc12)C(=O)O` (stereo not drawn), the inhibition is 18.5%.
For the compound `O=C(Nc1nnc(C2CC2)s1)c1ccccn1`, the inhibition was 7.63%.
As to `COc1ccc(S(=O)(=O)N2CCOC23CCN(S(=O)(=O)c2ccc([N+](=O)[O-])cc2)CC3)cc1`, the inhibition is 23.5%.
The figure for `Cc1noc(C)c1CSCC(=O)Nc1nc2ccc(Oc3ccccc3)cc2s1` is 9.07%; for `Cc1cc(NC(=O)c2ccc(F)cc2)ccc1NC(=O)c1ccco1` it is 12.3%; for `COCCn1c(=O)[nH]c2cc(C(=O)NCc3cccnc3)ccc2c1=O` it is -3.21%.
In the case of `Oc1c(Cl)cc(Cl)c(Cl)c1Cc1c(O)c(Cl)cc(Cl)c1Cl`, the inhibition was 95.9% (active).
On to `CCOc1ccc(N2C(=O)CSC2=NC#N)cc1`, for which the inhibition is 11.9%.
With `CC(=O)N1CCN(CCN=CC2=C(O)CC(C)(C)CC2=O)CC1`, the inhibition was 32.1%.
The figure for `Cc1snc(SCc2c(F)cccc2Cl)c1C#N` is 18.9%.
For the compound `CCCCNC(=O)C1(O)c2ccccc2NC(=O)N1c1ccc(Cl)cc1` (stereo not drawn), the inhibition is 3.8%.
On to `O=C(CSc1ccc(-c2ccc(-n3cccn3)cc2)nn1)Nc1ccc([N+](=O)[O-])cc1`, for which the inhibition was 51.4% (active).
The figure for `COc1cccc(C(=O)Oc2cc(C)[nH]c(=O)c2[N+](=O)[O-])c1` is 16%; for `CS(=O)(=O)N(Cc1nc2sc3c(c2c(=O)[nH]1)CCCC3)C1CCCCC1` it is 19.1%.
Regarding `CCN(CC)c1ccc(/C=N/Nc2nc(C)cc(C)n2)c(O)c1`, the inhibition was 58.1% (active).
As to `O=c1[nH]oc(O)c1-c1ncc(C(F)(F)F)cc1Cl`, the inhibition is 6.26%.
`Cc1nn(Cc2ccccc2)c(C)c1C(=O)N1CCN(CC(=O)Nc2ccccc2Cl)CC1`: the inhibition is 14.5%.
